{"source": "PubChem BioAssay AID1835", "about": "(Johns Hopkins Ion Channel Center, 2009)", "note": "Out of some 2,400 compounds screened, about 750 (31%) were called active.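 How the source made its calls: active means median signal gain over dofetilide-blocked control wells reaching their mean plus 3 SD, so readout 1 at least 0; inactive means the rest.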 Some of the results follow.", "data": [{"biological_target": "Voltage-gated inwardly rectifying potassium channel KCNH2 (Homo sapiens) (UniProt Q12809)", "sequence (Q12809 whole entry, looked up)": "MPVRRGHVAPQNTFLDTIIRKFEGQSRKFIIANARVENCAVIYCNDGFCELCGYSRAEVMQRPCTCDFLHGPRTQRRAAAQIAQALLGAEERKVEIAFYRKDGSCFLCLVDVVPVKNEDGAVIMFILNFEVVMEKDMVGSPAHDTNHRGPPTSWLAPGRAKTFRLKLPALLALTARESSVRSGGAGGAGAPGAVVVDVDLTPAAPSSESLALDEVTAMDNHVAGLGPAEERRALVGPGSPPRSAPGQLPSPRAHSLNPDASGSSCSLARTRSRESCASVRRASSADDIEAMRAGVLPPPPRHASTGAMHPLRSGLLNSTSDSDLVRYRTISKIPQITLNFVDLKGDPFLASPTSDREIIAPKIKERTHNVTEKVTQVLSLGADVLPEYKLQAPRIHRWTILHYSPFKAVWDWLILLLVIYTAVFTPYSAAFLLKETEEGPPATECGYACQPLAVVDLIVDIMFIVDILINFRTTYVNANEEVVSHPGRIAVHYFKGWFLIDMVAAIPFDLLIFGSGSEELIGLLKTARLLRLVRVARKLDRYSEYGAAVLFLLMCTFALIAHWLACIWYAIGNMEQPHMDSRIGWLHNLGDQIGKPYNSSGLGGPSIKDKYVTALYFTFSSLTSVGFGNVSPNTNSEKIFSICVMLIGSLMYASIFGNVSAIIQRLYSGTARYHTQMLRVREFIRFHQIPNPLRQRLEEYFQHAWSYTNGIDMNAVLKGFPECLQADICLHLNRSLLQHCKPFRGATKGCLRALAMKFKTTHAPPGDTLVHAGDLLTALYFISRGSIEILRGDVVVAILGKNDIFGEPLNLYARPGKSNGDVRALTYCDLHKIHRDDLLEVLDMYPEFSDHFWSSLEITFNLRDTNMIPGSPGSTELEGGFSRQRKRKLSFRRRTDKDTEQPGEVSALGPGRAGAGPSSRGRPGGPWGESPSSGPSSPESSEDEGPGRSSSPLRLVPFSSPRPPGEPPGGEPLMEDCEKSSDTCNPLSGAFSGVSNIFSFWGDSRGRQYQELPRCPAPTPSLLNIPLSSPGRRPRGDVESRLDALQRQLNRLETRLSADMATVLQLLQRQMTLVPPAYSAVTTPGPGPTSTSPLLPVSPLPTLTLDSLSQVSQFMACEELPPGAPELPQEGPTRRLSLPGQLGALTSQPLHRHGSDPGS", "assay": "modulators restoring hERG flux under dofetilide – cell-based, thallium flux, duplicate retest, dofetilide IC70, confirmation (AID 1835)", "settings": "hERG cell line, FluxOR thallium flux, dofetilide-blocked; at 10 µM; stronger effect = higher value", "values": [{"smiles": "Cc1cc(C)cc(-n2ncc3c2CCCC3NC(=O)c2csnn2)c1", "note": "(centres undefined)", "activity increase over dofetilide control, less the hit threshold": "58% (active)"}, {"smiles": "Cc1ccc(CNC(=O)CN(C(=O)C2(C)CC(=O)N=C3C=CC=CN32)c2ccccc2F)cc1", "note": "(centres undefined)", "activity increase over dofetilide control, less the hit threshold": "-8% (inactive)"}, {"smiles": "CCOc1ccc(-c2c(=O)n(O)c3ccccc3[n+]2[O-])cc1", "activity increase over dofetilide control, less the hit threshold": "74% (active)"}, {"smiles": "Cc1cc(-c2nnc(SCC(=O)Nc3ccc(C(F)(F)F)cc3)n2C)no1", "activity increase over dofetilide control, less the hit threshold": "-23% (inactive)"}, {"smiles": "O=C(OCc1ccc([N+](=O)[O-])cc1)c1cc2ccccc2oc1=O", "activity increase over dofetilide control, less the hit threshold": "-25% (inactive)"}, {"smiles": "CCN(CC)C(=O)CN1C(=O)C2CC=C(Cl)CC2C1=O", "note": "(centres undefined)", "activity increase over dofetilide control, less the hit threshold": "-15% (inactive)"}, {"smiles": "Brc1ccc(C2=CC(c3ccco3)n3nnnc3N2)cc1", "note": "(centres undefined)", "activity increase over dofetilide control, less the hit threshold": "-13% (inactive)"}, {"smiles": "C=C(C)CSc1nnc2[nH]c(=O)cc(N)n12", "activity increase over dofetilide control, less the hit threshold": "-19% (inactive)"}, {"smiles": "COC(=O)c1sccc1NC(=S)NCc1ccc(Cl)cc1", "activity increase over dofetilide control, less the hit threshold": "19% (active)"}, {"smiles": "NC(=O)[C@@H]1CCCN1Cc1nc(Cc2ccccc2Cl)no1", "activity increase over dofetilide control, less the hit threshold": "-15% (inactive)"}, {"smiles": "Cc1ccc(NC(=S)c2nc3ccccc3s2)cc1", "activity increase over dofetilide control, less the hit threshold": "5% (active)"}, {"smiles": "O=C(CSc1nnc(NC(=O)c2ccc(S(=O)(=O)N3CCOCC3)cc2)s1)Nc1ccccc1C(F)(F)F", "activity increase over dofetilide control, less the hit threshold": "-13% (inactive)"}, {"smiles": "CSC(=S)N/N=C/c1ccccc1", "activity increase over dofetilide control, less the hit threshold": "34% (active)"}, {"smiles": "COc1ccc(C(=O)CC(=O)C(=O)Nc2ccccc2Cl)cc1", "activity increase over dofetilide control, less the hit threshold": "31% (active)"}, {"smiles": "Cn1nc(C(F)(F)F)c(-c2ccc(Br)cc2)c1NC(=O)c1cccnc1", "activity increase over dofetilide control, less the hit threshold": "6% (active)"}, {"smiles": "S=c1nc[nH]c2c1sc1nc(-c3ccccc3)c3c(c12)CCCC3", "activity increase over dofetilide control, less the hit threshold": "80% (active)"}, {"smiles": "Cc1ccc(NC(=S)NC(=O)c2cncc(Br)c2)cc1Cl", "activity increase over dofetilide control, less the hit threshold": "-13% (inactive)"}, {"smiles": "COCCn1c(SCC(=O)Nc2cc(C)cc(C)c2)nc2ccccc2c1=O", "activity increase over dofetilide control, less the hit threshold": "-9% (inactive)"}, {"smiles": "O=C1OCCC1Sc1nc2ccccc2c(=O)n1Cc1ccc(F)cc1", "note": "(centres undefined)", "activity increase over dofetilide control, less the hit threshold": "9% (active)"}, {"smiles": "COc1ccc(-c2csc(NC(=S)NC(=O)c3ccc4ccccc4c3)n2)cc1OC", "activity increase over dofetilide control, less the hit threshold": "-9% (inactive)"}, {"smiles": "O=c1c2[nH]c3ccccc3c2nc2n1CCCS2", "activity increase over dofetilide control, less the hit threshold": "3% (active)"}, {"smiles": "Fc1ccc(NC(=S)Nc2nccs2)cc1", "activity increase over dofetilide control, less the hit threshold": "0% (inactive)"}, {"smiles": "COc1ccc2ncc(OC(C)=O)cc2c1", "activity increase over dofetilide control, less the hit threshold": "-14% (inactive)"}, {"smiles": "CCC1(c2ccccc2)NC(=S)N(c2ccc(C)cc2)N1", "note": "(centres undefined)", "activity increase over dofetilide control, less the hit threshold": "113% (active)"}, {"smiles": "CCc1nnc(NC(=O)COc2ccc([N+](=O)[O-])cc2)s1", "activity increase over dofetilide control, less the hit threshold": "-11% (inactive)"}, {"smiles": "O=C(COc1ccc(Br)cc1Cl)NC(=S)N1CCc2ccccc21", "activity increase over dofetilide control, less the hit threshold": "-4% (inactive)"}, {"smiles": "Nc1ccc(NC(=O)Nc2ccc(N)cc2)cc1", "activity increase over dofetilide control, less the hit threshold": "-3% (inactive)"}, {"smiles": "O=C1Nc2ccc(Br)cc2C1Cc1ccccc1F", "note": "(centres undefined)", "activity increase over dofetilide control, less the hit threshold": "-17% (inactive)"}, {"smiles": "CCOc1ccc2nc(/N=C/c3c(C)[nH]n(-c4ccc(C)cc4)c3=O)sc2c1", "activity increase over dofetilide control, less the hit threshold": "38% (active)"}, {"smiles": "COC(=O)c1ccc(Cn2cnc3c(cnn3-c3ccc(Cl)cc3)c2=O)o1", "activity increase over dofetilide control, less the hit threshold": "-2% (inactive)"}, {"smiles": "O=C(CSc1cccc2cccnc12)N/N=C/c1cccnc1", "activity increase over dofetilide control, less the hit threshold": "-19% (inactive)"}, {"smiles": "O=C1C2C3C=CC(C4CC34)C2C(=O)N1/N=C/c1ccc(-c2ccc(F)cc2[N+](=O)[O-])o1", "note": "(centres undefined)", "activity increase over dofetilide control, less the hit threshold": "-1% (inactive)"}, {"smiles": "Cc1ccc(-c2c(=O)n(O)c3ccccc3[n+]2[O-])cc1", "activity increase over dofetilide control, less the hit threshold": "52% (active)"}, {"smiles": "CCOc1ccccc1C(=O)NC1CC2CCCC(C1)N2Cc1nnnn1Cc1ccco1", "note": "(centres undefined)", "activity increase over dofetilide control, less the hit threshold": "-24% (inactive)"}, {"smiles": "COc1ccc(N(CC(=O)NCc2cccnc2)S(=O)(=O)c2ccccc2[N+](=O)[O-])c(OC)c1", "activity increase over dofetilide control, less the hit threshold": "-3% (inactive)"}, {"smiles": "CCOc1ccc(N=Nc2cc(C(C)C)ccc2O)cc1", "activity increase over dofetilide control, less the hit threshold": "-9% (inactive)"}, {"smiles": "O=C(NC(=S)Nc1nc(-c2ccccc2)cs1)c1cncc(Br)c1", "activity increase over dofetilide control, less the hit threshold": "1% (active)"}, {"smiles": "O=C(c1ccc(C(F)(F)F)cc1)C1CCCN(C(=O)CCc2ccncc2)C1", "note": "(centres undefined)", "activity increase over dofetilide control, less the hit threshold": "-7% (inactive)"}, {"smiles": "CN1C(=O)c2ccc(C(=O)NCc3ccccc3)cc2C1=O", "activity increase over dofetilide control, less the hit threshold": "-16% (inactive)"}, {"smiles": "CC(=O)NC(CSC(CC(=O)c1ccco1)c1ccc(C)cc1)C(=O)O", "note": "(centres undefined)", "activity increase over dofetilide control, less the hit threshold": "-15% (inactive)"}, {"smiles": "COc1ccccc1CC(=O)Nc1ccc(OC)c(OC)c1", "activity increase over dofetilide control, less the hit threshold": "-8% (inactive)"}, {"smiles": "c1ccc2c(c1)c1ccccc1n1c(-c3ccc4c(c3)OCO4)nnc21", "activity increase over dofetilide control, less the hit threshold": "1% (active)"}, {"smiles": "Cc1ccc(Cn2c(O)c(N=NC(=S)Nc3ccccc3F)c3ccccc32)cc1", "activity increase over dofetilide control, less the hit threshold": "-13% (inactive)"}, {"smiles": "O=C(COc1ccc(Cl)cc1Cl)NC(=S)N1CCCc2ccccc21", "activity increase over dofetilide control, less the hit threshold": "21% (active)"}, {"smiles": "Cn1c(=O)c2sc3c(c2n(CC(=O)Nc2ccccc2)c1=O)COC(C)(C)C3", "activity increase over dofetilide control, less the hit threshold": "-12% (inactive)"}, {"smiles": "CCN(CC)C(=S)NC(=O)c1ccc(OC)c(Br)c1", "activity increase over dofetilide control, less the hit threshold": "11% (active)"}, {"smiles": "O=C(COc1ccccc1[N+](=O)[O-])Nc1cc(Cl)ccc1C(=O)O", "activity increase over dofetilide control, less the hit threshold": "-10% (inactive)"}, {"smiles": "CCOC(=O)N1CCN(C(=O)c2ccc(Cl)c(S(=O)(=O)Nc3ccccc3)c2)CC1", "activity increase over dofetilide control, less the hit threshold": "5% (active)"}, {"smiles": "Nc1cc(-c2ccc(Br)cc2)[nH]n1", "activity increase over dofetilide control, less the hit threshold": "-11% (inactive)"}, {"smiles": "COc1ccccc1C(=O)NNC(=O)C(=O)NCc1ccccc1", "activity increase over dofetilide control, less the hit threshold": "16% (active)"}, {"smiles": "O=C(CSc1cccc[n+]1[O-])C12CC3CC(CC(C3)C1)C2", "activity increase over dofetilide control, less the hit threshold": "-11% (inactive)"}, {"smiles": "CCCCc1c(O)nc(SCC(=O)O)[nH]c1=O", "activity increase over dofetilide control, less the hit threshold": "-16% (inactive)"}, {"smiles": "Cc1nn(-c2ccc(Cl)nn2)c(=O)c2ccccc12", "activity increase over dofetilide control, less the hit threshold": "-12% (inactive)"}, {"smiles": "O=C(N/N=C/c1cc(Cl)ccc1O)c1ccccc1Br", "activity increase over dofetilide control, less the hit threshold": "-3% (inactive)"}, {"smiles": "CC1=NN(c2nc(-c3ccccc3)cs2)C(=O)C1N=Nc1ccccc1", "note": "(centres undefined)", "activity increase over dofetilide control, less the hit threshold": "-31% (inactive)"}, {"smiles": "Cc1ccc(NC(=O)c2ccc3c(c2)CCN3S(C)(=O)=O)c(C)c1", "activity increase over dofetilide control, less the hit threshold": "-17% (inactive)"}, {"smiles": "CCOC(=S)NC(=O)c1sc2ccccc2c1Cl", "activity increase over dofetilide control, less the hit threshold": "40% (active)"}, {"smiles": "CCOC(=O)c1c(C)[nH]c(=S)c(C#N)c1-c1ccc(Cl)cc1", "activity increase over dofetilide control, less the hit threshold": "-5% (inactive)"}, {"smiles": "CCCCCCc1cc2cc(-c3nnc(-c4ccccc4O)o3)c(=O)oc2cc1O", "activity increase over dofetilide control, less the hit threshold": "-16% (inactive)"}, {"smiles": "S=c1[nH]nc(-c2cccs2)n1/N=C/c1c(Cl)cccc1Cl", "activity increase over dofetilide control, less the hit threshold": "4% (active)"}, {"smiles": "CN(C)C(=O)c1ccc(NC(=O)c2cncc(Br)c2)cc1", "activity increase over dofetilide control, less the hit threshold": "-12% (inactive)"}, {"smiles": "O=C(NC(=S)NNC(=O)c1cccs1)c1ccc(Br)o1", "activity increase over dofetilide control, less the hit threshold": "-23% (inactive)"}, {"smiles": "CC(=O)C1=C(C)NC(=O)NC1/C=C/c1ccccc1", "note": "(centres undefined)", "activity increase over dofetilide control, less the hit threshold": "-1% (inactive)"}, {"smiles": "CC(C)(C)c1ccccc1NC(=S)NC1CCCC1", "activity increase over dofetilide control, less the hit threshold": "-7% (inactive)"}, {"smiles": "O=C(COc1ccc(Br)cc1Br)NC(=S)N1CCCc2ccccc21", "activity increase over dofetilide control, less the hit threshold": "6% (active)"}, {"smiles": "O=S(=O)(c1ccc(F)c(F)c1)N1CCN(c2ncccn2)CC1", "activity increase over dofetilide control, less the hit threshold": "-9% (inactive)"}, {"smiles": "COc1ccc(C(=O)CC(=O)C(=O)Nc2ccc(C)c(C)c2)cc1", "activity increase over dofetilide control, less the hit threshold": "-3% (inactive)"}, {"smiles": "COc1ccc(C(=O)NNC(=O)C(=O)Nc2ccc(C)cc2)cc1", "activity increase over dofetilide control, less the hit threshold": "30% (active)"}, {"smiles": "C/C(O)=C/c1nc2ccccc2[nH]c1=O", "activity increase over dofetilide control, less the hit threshold": "-7% (inactive)"}]}]}
